Reference: PubChem BioAssay AID1159580 (chemical genetic matrix, 2015)
Where “and” joins values, the source holds several entries; their conditions need not be identical. Equal entries are not always repeated. Hit rate of the full screen: of about 5,500 compounds, about 2,000 (36%) were called active. Not shown: some 18% with an inconclusive outcome. The list shows a part of the results. Values without a mark were called inactive. Rule as the data show it: active = normalized growth mostly below about 0.91 (no sharp cut-off); inconclusive = no clear call, values can overlap the other calls; inactive = mostly above about 0.92.

Assay: chemical genetic growth profiling, strain panel (AID 1159580);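 also: tested at 20 µM; growth read once vehicle control cultures reached saturation at 30 °C; 1 = growth at the plate median or of vehicle wells; lower values mean less growth of the strain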
Details: growth OD

SMILES: Cc1c(OCC(F)(F)F)ccnc1CS(=O)c1nc2ccccc2[nH]1 (stereo not given)
- normalized growth (S. cerevisiae deletion strains, locus YJR075W, strain HOC1, hits give low values): 0.948 and 0.981
- normalized growth (S. cerevisiae deletion strains, locus YKL009W, strain mrt4, hits give low values): 0.991
- normalized growth (S. cerevisiae deletion strains, locus YKL068W, hits give low values): 0.997
- normalized growth (S. cerevisiae deletion strains, locus YKL085W, strain MDH1 (second series), hits give low values): 0.939
- normalized growth (S. cerevisiae deletion strains, locus YKL085W, strain MDH1, hits give low values): 0.939
- normalized growth (S. cerevisiae deletion strains, locus YKL160W, strain elf1, hits give low values): 1.01
- normalized growth (S. cerevisiae deletion strains, locus YKL190W, strain CNB1, hits give low values): 0.987
- normalized growth (S. cerevisiae deletion strains, locus YKR001C, strain vps1, hits give low values): 0.914
- normalized growth (S. cerevisiae deletion strains, locus YKR026C, strain gcn3, hits give low values): 1
- normalized growth (S. cerevisiae deletion strains, locus YKR091W, strain srl3, hits give low values): 1.01
- normalized growth (S. cerevisiae deletion strains, locus YLL001W, strain dnm1, hits give low values): 1.01
- normalized growth (S. cerevisiae deletion strains, locus YLL026W, hits give low values): 1.02
- normalized growth (S. cerevisiae deletion strains, locus YLL041C, strain sdh2, hits give low values): 1.01
- normalized growth (S. cerevisiae deletion strains, locus YLR027C, strain aat2, hits give low values): 1.01
- normalized growth (S. cerevisiae deletion strains, locus YLR039C, strain RIC1, hits give low values): 0.985
- normalized growth (S. cerevisiae deletion strains, locus YLR058C, strain SHM2, hits give low values): 0.966
- normalized growth (S. cerevisiae deletion strains, locus YLR102C, strain apc9, hits give low values): 1
- normalized growth (S. cerevisiae deletion strains, locus YLR113W, strain HOG1, hits give low values): 0.581 (active)
- normalized growth (S. cerevisiae deletion strains, locus YLR221C, strain rsa3, hits give low values): 1
- normalized growth (S. cerevisiae deletion strains, locus YLR258W, strain gsy2, hits give low values): 1.02
- normalized growth (S. cerevisiae deletion strains, locus YLR262C, strain YPT6 (second series), hits give low values): 1.05
- normalized growth (S. cerevisiae deletion strains, locus YLR262C, strain YPT6, hits give low values): 0.998
- normalized growth (S. cerevisiae deletion strains, locus YLR268W, strain sec22, hits give low values): 0.826 (active)
- normalized growth (S. cerevisiae deletion strains, locus YLR320W, strain mms22, hits give low values): 1.01
- normalized growth (S. cerevisiae deletion strains, locus YLR330W, strain CHS5, hits give low values): 0.987
- normalized growth (S. cerevisiae deletion strains, locus YLR342W, strain FKS1 (second series), hits give low values): 0.926
- normalized growth (S. cerevisiae deletion strains, locus YLR342W, strain FKS1, hits give low values): 1.04
- normalized growth (S. cerevisiae deletion strains, locus YLR357W, strain rsc2, hits give low values): 1.01
- normalized growth (S. cerevisiae deletion strains, locus YLR370C, strain arc18, hits give low values): 1.02
- normalized growth (S. cerevisiae deletion strains, locus YLR371W, strain rom2, hits give low values): 0.989
- normalized growth (S. cerevisiae deletion strains, locus YLR384C, strain iki3, hits give low values): 1.02
- normalized growth (S. cerevisiae deletion strains, locus YLR418C, strain cdc73, hits give low values): 0.828 (active)
- normalized growth (S. cerevisiae deletion strains, locus YML016C, strain PPZ1, hits give low values): 0.979
- normalized growth (S. cerevisiae deletion strains, locus YML032C, strain rad52, hits give low values): 0.93
- normalized growth (S. cerevisiae deletion strains, locus YML120C, strain ndi1, hits give low values): 1.02
- normalized growth (S. cerevisiae deletion strains, locus YML124C, strain tub3, hits give low values): 0.997
- normalized growth (S. cerevisiae deletion strains, locus YMR058W, strain fet3, hits give low values): 1.01
- normalized growth (S. cerevisiae deletion strains, locus YMR078C, strain ctf18, hits give low values): 0.989
- normalized growth (S. cerevisiae deletion strains, locus YMR125W, strain sto1, hits give low values): 1.02
- normalized growth (S. cerevisiae deletion strains, locus YMR129W, hits give low values): 1.02
- normalized growth (S. cerevisiae deletion strains, locus YMR205C, strain PFK2, hits give low values): 1.04
- normalized growth (S. cerevisiae deletion strains, locus YMR223W, strain ubp8, hits give low values): 0.981
- normalized growth (S. cerevisiae deletion strains, locus YMR231W, strain pep5, hits give low values): 1.02
- normalized growth (S. cerevisiae deletion strains, locus YMR263W, strain SAP30, hits give low values): 0.97 and 0.99
- normalized growth (S. cerevisiae deletion strains, locus YMR307W, strain GAS1, hits give low values): 0.907
- normalized growth (S. cerevisiae deletion strains, locus YNL067W, strain RPL9B, hits give low values): 0.958
- normalized growth (S. cerevisiae deletion strains, locus YNL071W, strain lat1, hits give low values): 1.01
- normalized growth (S. cerevisiae deletion strains, locus YNL128W, strain TEP1, hits give low values): 0.974
- normalized growth (S. cerevisiae deletion strains, locus YNL153C, strain GIM3, hits give low values): 0.956
- normalized growth (S. cerevisiae deletion strains, locus YNL175C, strain NOP13, hits give low values): 0.996
- normalized growth (S. cerevisiae deletion strains, locus YNL183C, strain NPR1, hits give low values): 0.789 (active)
- normalized growth (S. cerevisiae deletion strains, locus YNL197C, strain WHI3, hits give low values): 0.998
- normalized growth (S. cerevisiae deletion strains, locus YNL209W, strain ssb2, hits give low values): 1.01
- normalized growth (S. cerevisiae deletion strains, locus YNL224C, strain SQS1, hits give low values): 0.993
- normalized growth (S. cerevisiae deletion strains, locus YNL233W, strain BNI4, hits give low values): 0.941
- normalized growth (S. cerevisiae deletion strains, locus YNL248C, strain rpa49, hits give low values): 1.02
- normalized growth (S. cerevisiae deletion strains, locus YNL250W, strain rad50, hits give low values): 0.902
- normalized growth (S. cerevisiae deletion strains, locus YNL271C, strain bni1, hits give low values): 0.913 (active)
- normalized growth (S. cerevisiae deletion strains, locus YNL298W, strain CLA4, hits give low values): 0.834 (active)
- normalized growth (S. cerevisiae deletion strains, locus YNL307C, strain MCK1, hits give low values): 0.872 (active)
- normalized growth (S. cerevisiae deletion strains, locus YNL322C, strain KRE1 (second series), hits give low values): 1.02
- normalized growth (S. cerevisiae deletion strains, locus YNL322C, strain KRE1, hits give low values): 0.998
- normalized growth (S. cerevisiae deletion strains, locus YNR049C, strain mso1, hits give low values): 1.01
- normalized growth (S. cerevisiae deletion strains, locus YNR052C, strain pop2, hits give low values): 0.98
- normalized growth (S. cerevisiae deletion strains, locus YOL006C, strain TOP1, hits give low values): 0.989
- normalized growth (S. cerevisiae deletion strains, locus YOL012C, strain htz1): 0.898
- normalized growth (S. cerevisiae deletion strains, locus YOL147C, strain pex11, hits give low values): 0.965
- normalized growth (S. cerevisiae deletion strains, locus YOR001W, strain rrp6, hits give low values): 1.02
- normalized growth (S. cerevisiae deletion strains, locus YOR061W, strain CKA2, hits give low values): 0.992
- normalized growth (S. cerevisiae deletion strains, locus YOR069W, strain VPS5, hits give low values): 0.989
- normalized growth (S. cerevisiae deletion strains, locus YOR070C, strain gyp1, hits give low values): 1.02
- normalized growth (S. cerevisiae deletion strains, locus YOR080W, strain dia2, hits give low values): 1.01
- normalized growth (S. cerevisiae deletion strains, locus YOR083W, strain WHI5 (second series), hits give low values): 0.966
- normalized growth (S. cerevisiae deletion strains, locus YOR083W, strain WHI5, hits give low values): 1.01
- normalized growth (S. cerevisiae deletion strains, locus YOR106W, strain vam3, hits give low values): 0.991
- normalized growth (S. cerevisiae deletion strains, locus YOR136W, strain idh2, hits give low values): 0.979
- normalized growth (S. cerevisiae deletion strains, locus YOR144C, strain elg1, hits give low values): 0.977
- normalized growth (S. cerevisiae deletion strains, locus YOR184W, strain ser1, hits give low values): 0.881
- normalized growth (S. cerevisiae deletion strains, locus YOR231W, strain MKK1, hits give low values): 0.91
- normalized growth (S. cerevisiae deletion strains, locus YOR265W, strain rbl2, hits give low values): 1.02
- normalized growth (S. cerevisiae deletion strains, locus YOR270C, strain vph1, hits give low values): 1.06
- normalized growth (S. cerevisiae deletion strains, locus YOR290C, strain snf2, hits give low values): 1.01
- normalized growth (S. cerevisiae deletion strains, locus YOR316C, strain cot1, hits give low values): 0.988
- normalized growth (S. cerevisiae deletion strains, locus YPL051W, strain arl3, hits give low values): 0.993
- normalized growth (S. cerevisiae deletion strains, locus YPL055C, strain LGE1, hits give low values): 0.955 and 0.953
- normalized growth (S. cerevisiae deletion strains, locus YPL078C, strain atp4, hits give low values): 1.02
- normalized growth (S. cerevisiae deletion strains, locus YPL106C, strain sse1, hits give low values): 1.01
- normalized growth (S. cerevisiae deletion strains, locus YPL240C, strain hsp82, hits give low values): 1.02
- normalized growth (S. cerevisiae deletion strains, locus YPL241C, strain CIN2, hits give low values): 1
- normalized growth (S. cerevisiae deletion strains, locus YPR119W, strain clb2, hits give low values): 0.996
- normalized growth (S. cerevisiae deletion strains, locus YPR141C, strain kar3, hits give low values): 1.01
- normalized growth (S. cerevisiae deletion strains, locus YPR163C, strain tif3, hits give low values): 0.976
- normalized growth (S. cerevisiae deletion strains, locus YPR167C, strain met16, hits give low values): 0.988
- normalized growth (S. cerevisiae deletion strains, strain wtn01, hits give low values): 0.95
- normalized growth (S. cerevisiae strains, strain wild type, hits give low values): 0.972
